# Assay results: PubChem BioAssay (NCATS)
# Records with an inconclusive call do not appear. Values without a mark were called inactive. Activity calls are given as the source filed them. Calls come from the whole dose curve; as a rule, active = well fitted activation curve with a large enough effect; inconclusive = small, poorly fitted or top-dose-only effect; inactive = flat fitted curve, though single readings scatter.
# Experiment: Cellular Toxicity (caspase-3) H-4-II-E (AID 663);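 for caspase-3 activation: cells exposed to compound for 16 hr before readout; 0% = DMSO basal and 100% = 100 µM tamoxifen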
# Details: H-4-II-E rat hepatoma; Potency: caspase-3 activation; series mostly up to 92.2 µM; caspase-3 activation: at the top concentration
# Excerpt: NIH Chemical Genomics Center [NCGC]
# NIH Molecular Libraries Screening Centers Network [MLSCN]
# National Institutes of Environmental Health Sciences [NIEHS]
# National Toxicology Program [NTP]
# We have developed a 1536-well cell-based assay for quantitative high throughput screening (qHTS) against a number of cell lines to determine in vitro caspase 3/7 of small molecules. This particular assay uses the H-4-II-E cell line which is derived from rat hepatoma.
# NCGC Assay Protocol Summary:
# The Caspase-Glo 3/7 assay (Promega) is a homogeneous method to measure caspase-3 and caspase-7 activities in cultured cells. The quantitation of caspase 3/7 activity is based on the cleavage of a peptide-aminoluciferin substrate. After caspase cleaves the substrate the free aminoluciferin is liberated and serves as the substrate of luciferase, which generates the light. The luminescent signal is proportional to amount of caspase 3/7 activity present.
# Using the Caspase-Glo 3/7 assay, the amount of caspase 3/7 activity was measured in the H-4-II-E cell line with complete culture medium following compound treatment for 16 hours. The assay was performed in opaque white 1536-well plates. In the screen, tamoxifen and doxorubicin were used as positive controls. Library compounds were measured for their ability to cause the activation of caspase 3/7 in the cell line, as reflected by an increase in luminescence signal, in a concentration-dependent manner. Data were normalized to the controls for basal activity (DMSO only) and 100% stimulation (100 uM tamoxifen). AC50 values were determined from concentration-response data modeled with the standard Hill equation.
# qHTS protocol for caspase 3/7 assay in H-4-II-E cells
# [Step] [Parameter] [Value] [Description]
# 1. Reagent; 5 uL; 1500 H-4-II-E cells/well
# 2. Time; 5 hr; 37 °C incubation
# 4. Controls; 23 nL; Tamoxifen 0.23 uM to 100 uM & Doxorubicin 7.0 pM to 100 uM
# 5. Time; 16 hr; 37 °C incubation
# 6. Reagent; 5 uL; Caspase-Glo 3/7 reagent
# 7. Time; 20 min; Room Temperature
# 8. Detection; Luminescence; Viewlux plate reader
# Keywords: caspase 3/7, apoptosis, H-4-II-E cell line, luminescence, NTPHTS, NTPHTS_NCGC, NIEHS, EPA, DSSTox, MLSMR, MLSCN, NIH Roadmap, qHTS, NCGC
# Potency is the fitted concentration of half-maximal effect.
SMILES,caspase-3 activation,Potency
OCCBr,1.35%,
N#CC(O)c1ccccc1 (stereo not given),0.445%,
O=Cc1ccc(Cl)cc1Cl,1.07%,
O=C(O)C(Cl)Br (stereo not given),-0.0988%,
CN(C)C(=O)Nc1ccc(Cl)cc1,0.376%,
CSSC,-0.316%,
O=[N+]([O-])/C=C/c1ccccc1,,6.31 µM (active)
O=C(Cc1ccccc1)OCc1ccccc1,-0.551%,
CC(C#N)CCC#N (stereo not given),1.59%,
ClC(Cl)(Cl)C(Cl)(Cl)Cl,0.142%,
C=CC(=O)OCC(CC)CCCC (stereo not given),0.661%,
c1ccoc1,-0.216%,
NC1CCC(CC2CCC(N)CC2)CC1 (stereo not given),0.189%,
Cc1coc2c1CCC(C)C2 (stereo not given),0.172%,
Cc1ccc2c(c1N)C(=O)c1ccccc1C2=O,-3.31%,
BrCCc1ccccc1,2.78%,
O=[N+]([O-])c1cccc(O)c1,-0.699%,
ClCCOCCCl,0.361%,
Clc1cc(Cl)c(Cl)c(Cl)c1,0.433%,
O=P(OCCCl)(OCCCl)OCCCl,0.318%,

SMILES,caspase-3 activation,Potency
ClP(Cl)(Cl)(Cl)Cl,-0.26%,
Cc1cccc(C)c1N,-0.25%,
ClC(Cl)c1ccccc1,0.0851%,
Nc1ccc(-c2ccc(N)c(Cl)c2)cc1Cl,7.45%,
Nc1ccc(Oc2ccc(N)cc2)cc1,0.0947%,
CCN(CC)N=O,0.55%,
Nc1ccc([N+](=O)[O-])cc1N,5.42%,
CC(=O)CCC(C)=O,-0.763%,
CN(C)N=O,1.49%,
O=[N+]([O-])c1ccccc1CCl,-3.2%,
C1CC2OC2CC1C1CO1 (stereo not given),1.37%,
CC(C)C#N,0.13%,
CC(=O)NNc1ccccc1,1.7%,
[O-][Cl+2]([O-])O,-0.629%,
COC(=O)c1ccccc1N,-0.527%,
C=C(Cl)CSC(=S)N(CC)CC,0.487%,
CCOC(=O)CBr,-0.479%,
COC(=O)Nc1nc2ccccc2[nH]1,0.718%,
Cc1cnc[nH]1,-0.752%,
CC(C)(C)C(O)(CCc1ccc(Cl)cc1)Cn1cncn1 (stereo not given),0.573%,
